High-throughput results as filed in PubChem.
Gal4-VP16 FLuc: Gal4-VP16 reporter inhibition counter-screen | Drosophila S2 Gal4-VP16 UAS-luciferase, luminescence, 20 h | Potency, µM (series often up to 53.6 µM), for the others: at the top dose activity, negative = inhibition, most hits filed as inhibitors | hit rate 3.5% among 310,000;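 note: Gal4-VP16 expression switched on by copper sulfate through the metallothionein promoter; % is set by controls: 0 for no effect and ±100 for the full control effect; nearly all actives have a fitted effect of over 50% in size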
HEK293 tox: cytotoxic in the GLP-1 receptor inverse agonist counter-screen; HEK293 cAMP-luciferase reporter cells, luminescence, 24 h; Potency, µM (highest dose often 38.3 µM), inactives show at the highest dose activity change, negative = inhibition, actives largely listed as inhibitors; hit rate 0.13% among 410,000; AID 624418;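 note: loss of luciferase light is scored as toxicity; % is set by controls: 0 for no effect and ±100 for the full control effect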
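A 23 nL compound transfer followed 12 hours of cell culture at 37 deg C; exposure then lasted 24 hr. Luciferase assay detection reagent was dispensed and plates read for luminescence after a 12 min room-temperature wait.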
GLP-1R inv ag: acts as inverse agonist at human GLP-1 receptor. hit rate 1.6% among 410,000. AID 624417. HEK293 GLP-1R CRE-luciferase, luminescence, 24 h; GLP-1R form is constitutively active. P43220. Potency, µM (doses to about 38.3 µM), for the others: at the top dose activity change, negative = inhibition, most hits filed as inhibitors; note: % is set by controls: 0 for no effect and ±100 for the full control effect; nearly all actives have a fitted effect of over 55% in size
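Constitutively active GLP-1R drives a cAMP-responsive luciferase in stably transfected HEK293 cells; test compounds are added after overnight (12 h) attachment and left 24 hr, and signal loss in luminescence marks inhibition.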
RORg inh: blocks mouse ROR gamma transcriptional activity; Drosophila S2 Gal4-RORgamma UAS-luciferase reporter, 20 h; hit rate 5.4% among 310,000; Potency, µM (highest dose often 53.6 µM), inactives show at the highest dose activity change, negative = inhibition, usual class: inhibitors; AID 2551; P51450; note: % is set by controls: 0 for no effect and ±100 for the full control effect; nearly all actives have a fitted effect of over 60% in size
Target sequence (P51450 whole entry, looked up, the tested form may be a part): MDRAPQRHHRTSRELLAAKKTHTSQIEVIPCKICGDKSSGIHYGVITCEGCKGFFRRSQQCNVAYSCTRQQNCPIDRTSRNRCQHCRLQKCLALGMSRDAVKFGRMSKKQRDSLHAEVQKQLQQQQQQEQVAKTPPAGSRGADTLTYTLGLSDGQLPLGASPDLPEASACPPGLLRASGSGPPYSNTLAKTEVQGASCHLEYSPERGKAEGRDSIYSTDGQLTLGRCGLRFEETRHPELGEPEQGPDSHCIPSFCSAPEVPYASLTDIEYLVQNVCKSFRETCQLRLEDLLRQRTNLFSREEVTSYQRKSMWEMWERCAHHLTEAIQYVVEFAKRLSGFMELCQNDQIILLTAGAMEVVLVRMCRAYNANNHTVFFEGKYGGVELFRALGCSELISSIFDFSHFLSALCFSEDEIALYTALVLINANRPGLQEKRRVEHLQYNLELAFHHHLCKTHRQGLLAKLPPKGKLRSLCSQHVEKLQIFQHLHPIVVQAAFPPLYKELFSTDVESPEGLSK
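Luciferase reporter read in Schneider cells carrying Gal4-RORγ (mouse) and UAS-Photinus luciferase; cells given compound 1 h before 700 uM copper sulfate induction, then incubated 20 h at ambient temperature.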
GLP-1R agonist: agonists of human GLP-1 receptor. P43220. HEK293 GLP-1R CRE-luciferase, luminescence, 4-6 h; cells express a hypersensitive GLP-1R form. Potency, µM (doses to about 45.6 µM), without a hit: at the highest dose activation, usual class: activators. hit rate 0.007% among 380,000. AID 624172; note: % of control where 0% means no effect
An asterisk follows results filed as active; [ ] = remark or other dose. A selection: hits, their analogues and other compounds. The true share with any hit is near 5.9%. Calls come from the whole dose curve; as a rule, active = well fitted curve in the direction sought with a large enough effect; inconclusive = small, poorly fitted or top-dose-only effect, or another doubt; inactive = no such curve, though single readings can be large; an effect the other way counts as inactive or inconclusive. Potency is the fitted concentration of half-maximal effect.

`COCc1[nH]c(=S)c(C#N)cc1C(=O)OC` gave Gal4-VP16 FLuc -21%, HEK293 tox -23%, GLP-1R inv ag -4%, RORg inh inconclusive and GLP-1R agonist 0%.
`Brc1ccc(/C=N/Nc2ccccc2)cc1` gave Gal4-VP16 FLuc 3%, HEK293 tox 0%, GLP-1R inv ag 4.5µM*, RORg inh 25% and GLP-1R agonist 1%.
For CC1CCCCN1CCCNC(=O)Cn1ncc2c3ccccc3n(Cc3ccccc3)c2c1=O (stereo not given) the results were HEK293 tox -8% and GLP-1R inv ag 7%.
`S=C(NCC1CCCO1)Nc1ccc(Cl)c(Cl)c1` (stereo not given) gave Gal4-VP16 FLuc inconclusive, HEK293 tox inconclusive, GLP-1R inv ag inconclusive, RORg inh 3.5µM* and GLP-1R agonist -7%.
Screening CCOc1cccc(C(=O)NC(=S)NCc2cccnc2)c1 returned Gal4-VP16 FLuc inconclusive, HEK293 tox 2%, GLP-1R inv ag 2%, RORg inh inconclusive and GLP-1R agonist -3%.
For Cc1ccc(OCC(=O)Nc2ccc3c(c2)nc(CCN2CCCC2)n3C)cc1 the results were HEK293 tox 16%, GLP-1R inv ag -23% and GLP-1R agonist 12%.
`CCN(C1CCCCC1)S(=O)(=O)c1ccc(S(=O)(=O)NCCc2ccncc2)cc1` gave Gal4-VP16 FLuc -8%, HEK293 tox -17%, GLP-1R inv ag -15%, RORg inh inconclusive and GLP-1R agonist 9%.
For Cc1ccc(-c2csc(C3C(N)=NC(S)=C(C#N)C34CCCCC4)n2)cc1 (stereo not given) the results were Gal4-VP16 FLuc inconclusive, HEK293 tox -4%, GLP-1R inv ag -8%, RORg inh 5µM* and GLP-1R agonist -8%.
Screening Cc1ccccc1-n1c([C@@H]2C[C@H]2c2ccccc2)n[nH]c1=S returned Gal4-VP16 FLuc inconclusive, HEK293 tox -72%, GLP-1R inv ag -18%, RORg inh 5µM* and GLP-1R agonist 10%.
`O=C(N/N=C/c1cc(Cl)ccc1O)c1ccccc1Br` gave Gal4-VP16 FLuc 1.3µM*, HEK293 tox inconclusive, GLP-1R inv ag inconclusive, RORg inh 0.71µM* and GLP-1R agonist -5%.
For CN(C)c1ccc(C(=O)N/N=C/c2ccccn2)cc1 the results were Gal4-VP16 FLuc inconclusive, HEK293 tox 4%, GLP-1R inv ag inconclusive, RORg inh 13µM* and GLP-1R agonist -5%.
For CN(C)S(=O)(=O)c1ccc(-c2cn3ccccc3n2)cc1 the results were Gal4-VP16 FLuc 18µM*, HEK293 tox -9%, GLP-1R inv ag -4%, RORg inh 34% and GLP-1R agonist 6%.
Screening O=C(c1ccc(N2CCN(C(=O)c3ccc(F)c(F)c3)CC2)cc1)c1cccc(F)c1 returned Gal4-VP16 FLuc inconclusive, HEK293 tox -4%, GLP-1R inv ag inconclusive, RORg inh 1.8µM* and GLP-1R agonist -3%.
For Cc1ccccc1-n1ncc2c(SCC(=O)NCc3cccs3)ncnc21 the results were Gal4-VP16 FLuc -7%, HEK293 tox inconclusive, GLP-1R inv ag 10µM*, RORg inh -2% and GLP-1R agonist 1%.
Cc1ccc(N(C)C(=O)CN2C(=O)CCc3cc(S(=O)(=O)N4CCOCC4)ccc32)cc1 was read as HEK293 tox -7% and GLP-1R inv ag 13%.
`NCCc1nnc(SCc2ccc(Cl)cc2)o1` gave HEK293 tox -14% and GLP-1R inv ag -15%.
`CCOc1ccc(CN2C(=O)c3ccccc3Sc3ccc(C(=O)NC4CCC(C)CC4)cc32)cc1` (stereo not given) gave HEK293 tox 6%, GLP-1R inv ag -3% and GLP-1R agonist -1%.
For CS/C(N)=N/N=C/c1cc(Br)cc(Br)c1O the results were Gal4-VP16 FLuc 2.5µM*, HEK293 tox 4%, GLP-1R inv ag inconclusive, RORg inh 0.63µM* and GLP-1R agonist 23%.
Screening Cc1cc(Nc2cccc(Cl)c2)nc2ccc(NC(=O)c3cccc(N(C)C)c3)cc12 returned HEK293 tox -19%, GLP-1R inv ag 5.6µM* and GLP-1R agonist -3%.
`CCN1CCN(CCOc2ccc(Cl)cc2)CC1` gave Gal4-VP16 FLuc 5%, HEK293 tox -2%, GLP-1R inv ag inconclusive, RORg inh 0% and GLP-1R agonist 14%.
For Cc1cccc(/C=C2/S/C(=N/N=C3\CC4CCC3(C)C4(C)C)NC2=O)c1 (stereo not given) the results were Gal4-VP16 FLuc inconclusive, HEK293 tox 36%, GLP-1R inv ag inconclusive, RORg inh 8.9µM* and GLP-1R agonist -38%.
For O=C(NC(=S)Nc1ccccc1F)c1ccc(Br)o1 the results were Gal4-VP16 FLuc inconclusive, HEK293 tox inconclusive, GLP-1R inv ag -15%, RORg inh 4.5µM* and GLP-1R agonist 23%.
COC(=O)CC(=O)CSc1nc2c(cc1C#N)CCC2 was read as Gal4-VP16 FLuc 18µM*, HEK293 tox 22%, GLP-1R inv ag 50%, RORg inh inconclusive and GLP-1R agonist -1%.
CCO[C@H]1OC(C(=O)NCc2nc3ccccc3[nH]2)=C[C@@H](C2CCCCC2)[C@@H]1CCCO was read as Gal4-VP16 FLuc 4%, HEK293 tox -45%, GLP-1R inv ag 10µM*, RORg inh 32% and GLP-1R agonist 4%.
`CC(CC(=O)Nc1nccs1)c1ccccc1` (stereo not given) gave Gal4-VP16 FLuc -11%, HEK293 tox 0%, GLP-1R inv ag 21%, RORg inh -41% and GLP-1R agonist -7%.
Screening Cc1cc(O)c(C(c2ccccc2)N2CCN(c3ccccc3)CC2)c(=O)n1Cc1ccco1 (stereo not given) returned HEK293 tox 3% and GLP-1R inv ag inconclusive.
`CC(=O)N(c1ccccc1C)C1CCCC1` gave Gal4-VP16 FLuc -7%, HEK293 tox -5%[1.53 µM], GLP-1R inv ag -16%, RORg inh -26% and GLP-1R agonist -3%.
Screening CCOc1ccccc1NC(=O)CSc1ncc(S(=O)(=O)c2ccc(C)c(C)c2)c(N)n1 returned HEK293 tox -1%, GLP-1R inv ag -9% and GLP-1R agonist 2%.
COc1ccc2nc(NC(=O)C3COc4ccccc4O3)sc2c1 (stereo not given) was read as Gal4-VP16 FLuc -51%, HEK293 tox 2%, GLP-1R inv ag inconclusive, RORg inh inconclusive and GLP-1R agonist -1%.
O=C(NC1CC(=O)N(c2cccc(F)c2)C1)C(c1ccccc1)c1ccccc1 (stereo not given) was read as HEK293 tox 2% and GLP-1R inv ag inconclusive.
For C#CCN(C(=O)c1cc(COc2ccc(C)c(C)c2)on1)C1CCCCC1 the results were Gal4-VP16 FLuc inconclusive, HEK293 tox -4%, GLP-1R inv ag 10µM*, RORg inh inconclusive and GLP-1R agonist 9%.
